From PubChem BioAssay
TDP1 cell CPT = growth inhibition of DT40 Tdp1-/-;hTDP1 cells with camptothecin (screen for TDP1 inhibitors); Potency, µM (series often up to 46.2 µM), for the others: at the top dose activity change, negative = growth inhibition, most hits filed as inhibitors; actives 12% (n = 420,000); chicken DT40 Tdp1-/-;hTDP1 cells + 20 nM CPT, ATP luminescence, 48 h; AID 686979; further: potency means the concentration at half of the fitted maximal effect; nearly all actives have a fitted effect of over 55% in size
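Chicken DT40 Tdp1-/- cells complemented with human TDP1, 400 cells/well, exposed to compounds plus 20 nM camptothecin for at least 48 h at 37 C; viability read as ATP content by CellTiter-Glo luminescence.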
HT1080 IDH1KD tx = kills HT-1080 cells with IDH1 knockdown. actives 2% (n = 360,000). AID 686971. HT-1080 IDH1 knockdown viability, ATP luminescence, 48 h. Potency, µM (highest dose often 46.1 µM), inactives show at the top dose activity, negative = toxicity, hits mostly cytotoxic;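 further: potency means the concentration at half of the fitted maximal effect; 0% = DMSO wells and -100% = cell-free medium wells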
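IDH1KD HT-1080 cells, 750/well, RPMI + 5% FBS; compound pinned after 2 h settling; 48 h, 37 °C; CellTiter-Glo luminescence; % activity normalised to DMSO and no-cell wells; curves fitted, classed by r2 and efficacy.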
IL1B secr inh = inflammasome signaling inhibition, IL-1 beta readout | activity change, % at 57.5 µM | actives 4.7% (n = 360,000) | THP-1 LPS/ATP IL-1B secretion, AlphaLISA, 16 h; active compounds read low | AID 743279; in the data active means activity change below about -50%; inconclusive means mostly about -30% to -49%
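THP-1 cells pretreated 1 hr with compounds (up to 57.5 uM final), then stimulated with LPS (250 ng/mL final) plus ATP (1.25 mM final); secreted IL-1B measured by AlphaLISA after 16 hr, decreased signal indicating inhibition.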
DT40 TDP1 no CPT = qHTS for Inhibitors of human tyrosyl-DNA phosphodiesterase 1 (TDP1): qHTS in cells in absence of CPT. DT40 Tdp1-/- hTDP1 cells, no CPT, ATP luminescence, 48 h. Potency, µM (top dose mostly 46.2 µM), for the others: top-dose activity change, negative = growth inhibition, actives largely listed as inhibitors. actives 15% (n = 420,000); further: potency means the concentration at half of the fitted maximal effect; nearly all actives have a fitted effect of over 55% in size
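Chicken DT40 Tdp1-/- cells complemented with human TDP1, screened without camptothecin (DMSO vehicle only), 400 cells/well. Compounds pin-transferred, cells incubated at 37 °C for at least 48 hr. Growth read as ATP-dependent luminescence (CellTiter-Glo, 30 min at RT).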
HT1080NT lethal = kills 2HG-producing HT-1080-NT fibrosarcoma cells | actives 1.6% (n = 360,000) | HT-1080-NT fibrosarcoma viability, CellTiter-Glo ATP luminescence, 48 h | Potency, µM (series often up to 46.1 µM), without a hit: at the top dose activity, negative = less viability, most hits filed as cytotoxic;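 further: NT is the 2HG producing partner of a matched IDH1 knockdown line; potency means the concentration at half of the fitted maximal effect; 0% = DMSO-treated cells and -100% = media-only wells without cells; nearly all actives have a fitted effect of over 55% in size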
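750 cells/well, RPMI + 5% FBS; 2 h settle, compound pin-transfer, 48 h at 37 degrees C. CellTiter-Glo 10 min RT, luminescence. Normalized to DMSO and media-only wells.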
The depositor's hits bear a star; i = inactive; ? = inconclusive; · = not tested or not shown; ! = repeats disagree; [ ] = dose if it differs, or a comment. The list is not random: actives were taken first. Their share in the collection is about 19%. Unless noted, the call rests on the fitted dose curve; in most records, active means well fitted curve in the direction sought with a large enough effect; inconclusive means small, poorly fitted or top-dose-only effect, or another doubt; inactive means no such curve, though single readings can be large; an effect the other way counts as inactive or inconclusive. Unless noted, on the % scale 0 is the no-effect control and ±100 the full control effect.

SMILES | TDP1 cell CPT | HT1080 IDH1KD tx | IL1B secr inh | DT40 TDP1 no CPT | HT1080NT lethal
CC(=O)N1CCCc2cc(S(=O)(=O)N3CCCC(C(=O)Nc4cc(C)ccc4C)C3)ccc21 (stereo unspecified) | ? | -15% | 14 | -29% | -1%
O=C1C=CC(=O)N1c1cccc(-c2ccccc2)c1 | 0.65µM* | ? | -65* | 0.73µM* | 21µM*
CN(CCO)C(=O)c1cn(C2CCN(Cc3cccc(C(F)(F)F)c3)CC2)nn1 | 9% | · | · | -18% | ·
COC(=O)c1c(NS(=O)(=O)Cc2ccccc2)sc2c1CCCC2 | -10% | -3% | 36 | -2% | 2%
Cc1cccc(NS(=O)(=O)c2ccc(NC(=O)CN(c3cc([N+](=O)[O-])ccc3C)S(C)(=O)=O)cc2)c1 | 16µM* | ? | ? | ? | ?
CCOC(=O)CNC(=O)Nc1cc(C(=O)NCc2ccc(C(C)C)cc2)ccc1N1CCCC1 | ? | · | · | -26% | ·
Cc1cccc(NC(=S)NC(NC(=O)OCc2ccccc2)C(Cl)(Cl)Cl)c1 (stereo unspecified) | 23µM* | ? | -3 | ? | ?
CCc1nc2ccc(C(=O)NCCOc3ccc(OC)cc3)cn2c1N(C)Cc1cccs1 | ? | ? | -52* | ? | ?
COc1cccc(C(O)c2nc(-c3cccc(C(C)C)c3)cs2)c1 (stereo unspecified) | ? | ? | 0 | ? | -21%
NS(=O)(=O)c1ccc(CCNC(=O)CN2CCN(c3cccc(Cl)c3)CC2)cc1 | 18µM* | -13% | 25 | 16µM* | 5%
Cc1sc(NC(=O)c2ccco2)c(C(c2ccc(F)cc2)N2CCN(C)CC2)c1C (stereo unspecified) | ? | ? | -71* | ? | ?
CCC(NC(=O)c1ccc2nc(Cc3ccc(OC)cc3)oc2c1)c1ccncc1 (stereo unspecified) | 7.3µM* | 21µM* | -17 | 3.7µM* | ?
CCOc1ccccc1/C=N/NC(=O)c1c(C)nc2ccc(Br)cn12 | -1% | -6% | 31 | -4% | 0%
CC(=O)C1=C(O)C(=O)N(Cc2ccco2)C1c1ccc(F)cc1 (stereo unspecified) | -15% | 3% | 35 | -9% | 0%
COc1ccc(NC(=O)N2CCCC3(CCNCC3)C2)cc1 | 17% | · | · | -18% | ·
Cc1cccc(N/N=C(\C#N)S(=O)(=O)C(C)(C)C)c1 | 4% | -2% | 21 | ? | -6%
CCOc1ccc(NC(=O)Cn2c(=O)n(-c3ccccc3)c(=O)c3ccc(C(=O)NCc4ccc5c(c4)OCO5)cc32)cc1 | 21µM* | · | · | 21µM* | ·
Cc1ccc(CNC(=O)C2CCN(S(=O)(=O)c3ccc4c(c3)CC(C)N4C(=O)C3CCC3)CC2)o1 (stereo unspecified) | ? | -9% | -26 | 29µM* | -22%
CCOc1ccc(C(C(=O)NC(C)(C)C)N(CCOC)C(=O)CCC(=O)Nc2nccs2)cc1 (stereo unspecified) | -1% | 16% | 1 | ? | 14%
Cc1cccc(NS(=O)(=O)c2cccc(C(=O)NCC(C)(C)N3CCOCC3)c2)c1 | ? | -6% | -11 | -29% | 1%
COc1ccccc1C(C[N+](=O)[O-])c1c(N)n(C)c(=O)n(C)c1=O (stereo unspecified) | 3.7µM* | ? | -58* | 2.3µM* | ?
O=C(c1ccccc1)c1ccc2nc(-c3ccco3)c(-c3ccco3)nc2c1 | 21µM* | 18µM* | -18 | 21µM* | ?
CC1CCN(S(=O)(=O)c2ccc(NC(=O)[C@@H]3CCCN3C(=O)c3cccs3)cc2)CC1 | -5% | 7% | -6 | ? | 8%
O=[N+]([O-])c1ccc(Cl)c(S(=O)(=O)NCCc2ccccn2)c1 | 1% | 12% | -7 | 13% | 4%
Cc1cccc(NC(=S)N2CCN(c3ccc(F)cc3)CC2)c1 | -17% | 27% | 9 | ? | ?
SMILES | TDP1 cell CPT | HT1080 IDH1KD tx | IL1B secr inh | DT40 TDP1 no CPT | HT1080NT lethal
Cc1cccc(Nc2ncnc3ccc(Br)cc23)c1 | ? | -20% | -51* | ? | -12%
CCOc1ccc(C(=O)/C=C/Nc2ccc(S(=O)(=O)N=C(N)N)cc2)cc1 | ? | 18µM* | 4 | -14% | ?
O=C(c1ccc2c(c1)N(Cc1ccccc1F)C(=O)c1ccccc1S2=O)N1CCCCC1 (stereo unspecified) | -22% | · | · | -11% | ·
COc1ccc(OC)c(NC(=O)c2nnn(CC(=O)Nc3ccc4c(c3)OCO4)c2N)c1 | ? | 4% | 6 | ? | 8%
CS(=O)(=O)Nc1cccc(C(=O)CC2(O)C(=O)Nc3ccc(Br)cc32)c1 (stereo unspecified) | ? | 0% | 39 | 21µM* | 0%
CCOC(=O)N1CCN(C(=O)C[C@@H]2C[C@@]3(C(=O)OCC)CCCC=C3N(Cc3ccc4c(c3)OCO4)C2=O)CC1 | ? | 2% | 3 | ? | 5%
CCOC(=O)c1c(C)[nH]c(CCC(=O)Nc2ccc(C)c(F)c2)c1C | 21µM* | · | · | 15µM* | ·
O=c1c2cn[nH]c2[nH]c(=S)n1-c1ccccc1F | 0% | -2% | -7 | 0% | 17%
CCCn1nc(NC(=O)c2cccs2)c2cc3cc(C)ccc3nc21 | ? | -28% | -21 | 16µM* | -11%
COc1ccc(NC(=O)c2ccc3c(=O)n(CC4CCCO4)c(=S)[nH]c3c2)c(OC)c1 (stereo unspecified) | ? | 6% | 15 | 13µM* | 7%
CCO[C@@H]1OC(C(=O)NCc2nc3ccccc3[nH]2)=C[C@H](c2cn(C(C)=O)c3ccccc23)[C@H]1CCCO | ? | -9% | ? | 16µM* | -10%
COc1cc(C(=O)N/N=C/c2ccccn2)cc(OC)c1OC | 3.3µM* | ? | 82 | 4.6µM* | ?
O=[N+]([O-])c1ccc(/C=N/Nc2ncccc2[N+](=O)[O-])s1 | 1.5µM* | 11% | -3 | 1.3µM* | -5%
C/C(=N\NC(=S)NCc1ccccc1)c1ccc(C(C)(C)C)cc1 | 18µM* | ? | -27 | 23µM* | -26%
Cc1cc(NC(=O)C(C)C)ncc1NC(=O)CCc1ccccc1 | 1% | 8% | -22 | 8% | 6%
C/C(=N\Nc1ccc(C)c(Cl)c1)c1ccncc1 | -5% | -12% | -25 | ? | -21%
COc1cccc(CN2CCC2(C)C(=O)Nc2cccc3cccnc23)c1F (stereo unspecified) | ? | 13µM* | 21 | 18µM* | 23µM*
CC(Oc1ccc(F)cc1)C(=O)Nc1nc(-c2ccc(F)cc2)ns1 (stereo unspecified) | ? | · | · | 13µM* | ·
O=C(Oc1ccc(Nc2ncnc3ccccc23)cc1)c1cccnc1 | -14% | 5% | 19 | ? | -6%
COc1ccc(C2c3c(-c4ccccc4O)n[nH]c3C(=O)N2Cc2ccco2)cc1OC (stereo unspecified) | -6% | -17% | ? | -20% | ?
Cc1cc2occ(CC(=O)N(C)CC(=O)Nc3cccc(F)c3)c2cc1C | -8% | -1% | 14 | -22% | -5%
CCN1CCCC1CN(Cc1cc2c(C)cc(C)cc2[nH]c1=O)C(=O)NC1CCCCC1 (stereo unspecified) | 23µM* | ? | -67* | ? | ?
